# What was measured:
# Experiment in all cases: log2 fold change of tryptic peptide abundance, ligand vs vehicle (limited proteolysis) (log2 ratio); higher = more trypsin-susceptible (destabilized)
# UniProt P02918 = biological target: T1, UniProt P02918; settings: peptide sequence: NSPPQYAGPIR; peptide start residue: 506; ligand concentration: 10 uM; sample: E. coli crude lysate
# T1 sequence (whole entry): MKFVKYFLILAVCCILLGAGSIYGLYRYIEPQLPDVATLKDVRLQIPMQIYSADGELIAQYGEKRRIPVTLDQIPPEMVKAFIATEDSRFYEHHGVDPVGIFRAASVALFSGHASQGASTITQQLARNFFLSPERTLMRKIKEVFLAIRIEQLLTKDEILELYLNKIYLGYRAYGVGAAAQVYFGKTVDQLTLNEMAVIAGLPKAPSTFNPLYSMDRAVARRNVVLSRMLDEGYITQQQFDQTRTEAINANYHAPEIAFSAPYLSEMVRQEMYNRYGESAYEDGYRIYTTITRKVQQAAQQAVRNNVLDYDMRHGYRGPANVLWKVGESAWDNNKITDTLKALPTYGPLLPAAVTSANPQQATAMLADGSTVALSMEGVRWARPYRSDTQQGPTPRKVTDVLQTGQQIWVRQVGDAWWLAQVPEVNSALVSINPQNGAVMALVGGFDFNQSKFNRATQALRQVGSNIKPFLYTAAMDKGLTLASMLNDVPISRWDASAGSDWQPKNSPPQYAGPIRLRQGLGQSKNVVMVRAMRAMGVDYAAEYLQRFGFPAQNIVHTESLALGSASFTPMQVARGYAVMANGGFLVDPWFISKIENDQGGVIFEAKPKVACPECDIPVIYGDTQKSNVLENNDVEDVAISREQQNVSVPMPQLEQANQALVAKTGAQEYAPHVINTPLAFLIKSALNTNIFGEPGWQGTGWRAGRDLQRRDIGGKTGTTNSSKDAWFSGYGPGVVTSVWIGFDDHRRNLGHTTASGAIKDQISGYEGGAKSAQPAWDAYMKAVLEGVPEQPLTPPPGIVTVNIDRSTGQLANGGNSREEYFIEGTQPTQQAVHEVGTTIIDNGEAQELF
# UniProt P02919 = biological target: T2, UniProt P02919; settings: peptide sequence: QPNGQVWSPQNDDRR; peptide start residue: 542; ligand concentration: 10 uM; sample: E. coli crude lysate
# T2 sequence (whole entry): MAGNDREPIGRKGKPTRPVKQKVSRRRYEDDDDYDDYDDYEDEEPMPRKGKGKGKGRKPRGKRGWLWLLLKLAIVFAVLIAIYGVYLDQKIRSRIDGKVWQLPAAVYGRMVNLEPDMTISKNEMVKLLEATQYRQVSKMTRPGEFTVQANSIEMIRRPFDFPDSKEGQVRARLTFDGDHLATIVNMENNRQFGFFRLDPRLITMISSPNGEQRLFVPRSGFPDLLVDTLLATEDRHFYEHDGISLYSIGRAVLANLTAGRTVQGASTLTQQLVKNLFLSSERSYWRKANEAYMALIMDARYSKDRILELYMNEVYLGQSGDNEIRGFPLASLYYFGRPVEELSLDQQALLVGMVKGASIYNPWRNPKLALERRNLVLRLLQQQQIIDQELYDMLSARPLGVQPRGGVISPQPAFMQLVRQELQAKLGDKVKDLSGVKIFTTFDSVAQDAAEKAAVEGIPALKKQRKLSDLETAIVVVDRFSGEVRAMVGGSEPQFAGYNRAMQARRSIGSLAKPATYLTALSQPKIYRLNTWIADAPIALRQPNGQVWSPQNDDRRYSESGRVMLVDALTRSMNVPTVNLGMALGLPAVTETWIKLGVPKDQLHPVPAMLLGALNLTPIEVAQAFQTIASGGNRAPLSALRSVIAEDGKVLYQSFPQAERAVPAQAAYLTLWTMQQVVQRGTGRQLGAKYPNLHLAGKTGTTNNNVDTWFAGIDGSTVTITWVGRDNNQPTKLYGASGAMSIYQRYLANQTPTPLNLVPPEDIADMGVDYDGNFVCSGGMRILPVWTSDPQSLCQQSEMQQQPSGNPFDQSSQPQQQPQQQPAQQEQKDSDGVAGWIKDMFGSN
# UniProt P24228 = settings: peptide sequence: AGLHQAGVDGK; peptide start residue: 403; ligand concentration: 10 uM; sample: E. coli crude lysate
# UniProt P77754 = biological target: T3, UniProt P77754; settings: peptide sequence: DLNLTDAQK; peptide start residue: 54; ligand concentration: 10 uM; sample: E. coli crude lysate
# T3 sequence (whole entry): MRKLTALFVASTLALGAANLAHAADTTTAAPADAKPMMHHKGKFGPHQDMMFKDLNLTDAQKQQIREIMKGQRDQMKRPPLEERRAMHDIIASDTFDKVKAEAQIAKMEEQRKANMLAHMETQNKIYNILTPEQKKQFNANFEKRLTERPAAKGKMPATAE
# Sequence of UniProt P24228 (P24228 whole entry): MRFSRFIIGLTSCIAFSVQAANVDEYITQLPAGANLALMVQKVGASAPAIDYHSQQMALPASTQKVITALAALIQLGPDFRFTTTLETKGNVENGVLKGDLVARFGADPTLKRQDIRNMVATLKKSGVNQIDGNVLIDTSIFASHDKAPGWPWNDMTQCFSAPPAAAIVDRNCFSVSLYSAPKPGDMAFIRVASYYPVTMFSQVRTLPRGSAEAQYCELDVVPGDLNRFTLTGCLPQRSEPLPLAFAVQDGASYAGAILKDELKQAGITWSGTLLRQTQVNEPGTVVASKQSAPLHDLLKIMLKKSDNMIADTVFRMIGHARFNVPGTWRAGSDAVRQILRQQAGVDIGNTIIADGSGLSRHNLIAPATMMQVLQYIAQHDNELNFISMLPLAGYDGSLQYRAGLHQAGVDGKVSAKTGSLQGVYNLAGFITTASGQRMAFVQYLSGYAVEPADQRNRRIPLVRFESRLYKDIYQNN
structure (smiles),measurement,setting,value
CC1(C)S[C@@H]2[C@H](NC(=O)[C@H](N)c3ccccc3)C(=O)N2[C@H]1C(=O)O [ampicillin],log2 fold change,UniProt P02918,-1.56
same,log2 fold change,UniProt P02919,1.86
same,log2 fold change,UniProt P24228,-3.07
same,log2 fold change,UniProt P77754,-0.675

# From the supplement of paper PMC12819154, “High-throughput peptide-centric local stability assay extends protein–ligand identification to membrane proteins, tissues and bacteria” (Nature Structural & Molecular Biology, 2025)
